Active and inactive are the calls of the source.
Experiments:
[1] = binders of probe aFSTL3 on microarray, primary screen, stem cell growth factor project, biochemical, small-molecule microarray, fluorescence 635/667 (AID 1064); conditions: higher = more signal;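 also: measures binding of the biotinylated anti-FSTL3 antibody to printed compounds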
[2] = binders from COS7 lysate, DM2A8 probe, primary screen, torsin A project, cell lysate, small-molecule microarray, fluorescence 635/667 (AID 1065); conditions: higher = more signal, COS7 lysate expressing mutant human TOR1A
[3] = binders of probe aFGF2 on microarray, primary screen, stem cell growth factor project, biochemical, small-molecule microarray, fluorescence 635/667 (AID 1067); conditions: higher = more signal;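 also: measures binding of biotinylated aFGF2 protein to printed compounds on slides; z-score merges feature fluorescence and signal-to-noise across triplicate slides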
[4] = binders of probe aFGF10 on microarray, primary screen, stem cell growth factor project, biochemical, small-molecule microarray, fluorescence 635/667 (AID 1071); conditions: higher = more signal;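 also: score merges 667 nm spot intensity and signal to noise from triplicate slides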
[5] = target: Neurogenic locus notch homolog protein 2 (Homo sapiens) (UniProt Q04721); test: Notch2 binders on small-molecule microarrays, primary screen, biochemical, small-molecule microarray, 635 nm fluorescence, stem cell growth factors (AID 1073); conditions: Notch2 binding, higher = more signal
Neurogenic locus notch homolog protein 2 (Homo sapiens), sequence (Q04721 whole entry, looked up, canonical isoform): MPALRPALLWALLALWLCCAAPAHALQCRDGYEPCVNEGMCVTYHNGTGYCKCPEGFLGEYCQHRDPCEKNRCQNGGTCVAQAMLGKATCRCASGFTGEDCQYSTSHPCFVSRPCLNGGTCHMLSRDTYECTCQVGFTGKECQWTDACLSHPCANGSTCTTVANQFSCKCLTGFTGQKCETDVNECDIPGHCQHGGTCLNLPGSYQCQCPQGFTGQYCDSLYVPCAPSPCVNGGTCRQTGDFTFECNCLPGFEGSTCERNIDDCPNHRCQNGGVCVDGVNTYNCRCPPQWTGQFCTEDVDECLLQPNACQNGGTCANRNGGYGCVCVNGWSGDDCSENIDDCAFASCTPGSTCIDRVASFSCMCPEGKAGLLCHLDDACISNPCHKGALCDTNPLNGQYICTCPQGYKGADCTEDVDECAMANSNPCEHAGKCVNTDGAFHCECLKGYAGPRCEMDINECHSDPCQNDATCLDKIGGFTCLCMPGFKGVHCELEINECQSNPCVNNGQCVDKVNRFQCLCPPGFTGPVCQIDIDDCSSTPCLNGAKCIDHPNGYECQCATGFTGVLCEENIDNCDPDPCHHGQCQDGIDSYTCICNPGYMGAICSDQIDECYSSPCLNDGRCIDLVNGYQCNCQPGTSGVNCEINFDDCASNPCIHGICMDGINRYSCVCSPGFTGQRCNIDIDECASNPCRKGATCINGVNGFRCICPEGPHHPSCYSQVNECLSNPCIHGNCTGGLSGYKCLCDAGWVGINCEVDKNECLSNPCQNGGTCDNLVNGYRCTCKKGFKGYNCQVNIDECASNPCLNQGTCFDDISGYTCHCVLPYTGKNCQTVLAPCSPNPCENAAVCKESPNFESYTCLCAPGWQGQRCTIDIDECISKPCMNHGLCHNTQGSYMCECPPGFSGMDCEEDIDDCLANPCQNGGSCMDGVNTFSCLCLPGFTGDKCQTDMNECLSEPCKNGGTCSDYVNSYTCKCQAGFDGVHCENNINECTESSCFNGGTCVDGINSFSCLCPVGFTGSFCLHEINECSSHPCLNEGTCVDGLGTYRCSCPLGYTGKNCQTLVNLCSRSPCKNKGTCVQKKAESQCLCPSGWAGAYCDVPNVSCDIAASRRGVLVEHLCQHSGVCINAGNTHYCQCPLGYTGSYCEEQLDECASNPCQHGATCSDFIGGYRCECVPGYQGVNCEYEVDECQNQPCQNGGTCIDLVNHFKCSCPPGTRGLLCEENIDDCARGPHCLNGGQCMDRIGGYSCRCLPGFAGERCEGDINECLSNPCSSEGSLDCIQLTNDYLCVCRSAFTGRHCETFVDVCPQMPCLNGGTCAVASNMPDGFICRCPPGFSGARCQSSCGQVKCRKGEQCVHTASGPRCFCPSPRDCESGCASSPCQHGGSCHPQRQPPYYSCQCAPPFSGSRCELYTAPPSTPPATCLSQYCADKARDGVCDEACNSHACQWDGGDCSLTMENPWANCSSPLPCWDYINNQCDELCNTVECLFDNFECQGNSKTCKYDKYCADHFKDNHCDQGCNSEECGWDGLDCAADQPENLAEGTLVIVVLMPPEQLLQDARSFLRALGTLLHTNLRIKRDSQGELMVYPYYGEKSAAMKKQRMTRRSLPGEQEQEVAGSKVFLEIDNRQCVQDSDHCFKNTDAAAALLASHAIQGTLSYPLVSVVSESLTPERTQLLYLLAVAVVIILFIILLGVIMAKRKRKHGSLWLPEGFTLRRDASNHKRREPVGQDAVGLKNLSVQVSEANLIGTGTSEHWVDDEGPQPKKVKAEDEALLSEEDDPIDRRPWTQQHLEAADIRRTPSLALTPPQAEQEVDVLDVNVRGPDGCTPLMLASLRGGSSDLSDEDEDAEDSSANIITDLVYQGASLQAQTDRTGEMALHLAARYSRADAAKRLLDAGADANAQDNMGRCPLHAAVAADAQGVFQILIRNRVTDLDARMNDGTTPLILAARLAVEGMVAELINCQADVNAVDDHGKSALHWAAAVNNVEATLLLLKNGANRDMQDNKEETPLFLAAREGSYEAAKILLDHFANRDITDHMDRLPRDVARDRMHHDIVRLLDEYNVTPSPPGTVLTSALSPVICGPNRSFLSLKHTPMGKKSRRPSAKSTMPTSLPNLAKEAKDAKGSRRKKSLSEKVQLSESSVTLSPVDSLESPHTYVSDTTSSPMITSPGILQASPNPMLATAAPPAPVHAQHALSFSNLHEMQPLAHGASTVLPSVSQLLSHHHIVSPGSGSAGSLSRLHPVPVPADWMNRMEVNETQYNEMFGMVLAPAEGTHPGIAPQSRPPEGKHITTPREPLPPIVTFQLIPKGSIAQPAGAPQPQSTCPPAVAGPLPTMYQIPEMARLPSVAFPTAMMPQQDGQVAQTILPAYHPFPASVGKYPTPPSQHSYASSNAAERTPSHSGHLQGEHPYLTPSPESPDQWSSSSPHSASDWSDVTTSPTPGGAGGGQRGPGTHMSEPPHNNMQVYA

[6] = target: Pro-neuregulin-1, membrane-bound isoform (Homo sapiens) (UniProt Q02297); test: NRG1 binders on small-molecule microarrays, primary screen, psychiatric disease protein project, biochemical, small-molecule microarray, fluorescence 635/667 (AID 1075); conditions: NRG1 binding, 635 nm fluorescence, higher = more signal;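 also: score combines 667 nm spot fluorescence with signal to noise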
[7] = tested on: Neuregulin-1 EGF-like domain; test: binders of neuregulin-1 EGF-like domain, primary screen, biochemical, small-molecule microarray, 635 nm fluorescence (AID 1081); conditions: small-molecule microarray binding, higher = more signal;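 also: binding of the protein to compounds printed on small-molecule microarray slides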
[8] = FRG1 promoter luciferase signal modulators, primary screen, FRG1 inhibition for FSHD, cell-based, C2C12 myotubes, firefly/Renilla luciferase, luminescence (AID 1084); conditions: higher = more signal, called active from +8 up or from −8 down
[9] = binders of probe aFST on microarray, primary screen, stem cell growth factor project, biochemical, small-molecule microarray, fluorescence 635/667 (AID 1086); conditions: higher = more signal;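 also: score merges 667 nm fluorescence with signal-to-noise of each printed compound spot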
[10] = binders of probe aHhip on microarray, primary screen, stem cell growth factor project, biochemical, small-molecule microarray, fluorescence 635/667 (AID 1087); conditions: higher = more signal;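 also: score merges spot fluorescence at 667nm with spot signal to noise ratio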
[11] = tested on: PRMT1 (protein arginine N-methyltransferase 1); test: PRMT1 binders on small-molecule microarrays, primary screen, biochemical, small-molecule microarray, 635 nm fluorescence (AID 1088); conditions: small-molecule microarray binding, higher = more signal;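 also: binding of Prmt1 protein to compounds spotted on small-molecule microarray slides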
[12] = yeast growth modulation, basal conditions, primary screen, YJM789 clinical isolate, OD600, 24 h (AID 1089);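 also: growth of clinical yeast isolate S. cerevisiae YJM 789 seeded 1000 cells per well; test concentration not given here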; conditions: S. cerevisiae YJM789 growth, higher = more signal, called active from +8 up or from −8 down
[13] = fission yeast growth modulation, primary screen, strain 972, OD600, 24 h, no modulator (AID 1090);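 also: basal condition with compound alone and no growth modifier present; test concentration not given here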; conditions: S. pombe 972 growth, higher = more signal, called active from +8 up or from −8 down
[14] = S. cerevisiae growth modulation with rapamycin, primary screen, strain BY4716, OD600, 96 h (AID 1091); conditions: higher = more signal, called active from +8 up or from −8 down; also: test concentration not given here
[15] = target: Torsin-1A-interacting protein 2 (Homo sapiens) (UniProt Q8NFQ8); test: LULL1 binders on small-molecule microarray, primary screen, cell lysate, human LULL1 lysate, 635/667 nm fluorescence (AID 1092); conditions: hLULL1 lysate binding, 635 nm fluorescence, higher = more signal;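 also: probe is lysate of COS7 cells overexpressing human LULL1; score merges per-feature 667 nm fluorescence with signal-to-noise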
[16] = E. coli growth modulation, two-sided OD650, primary screen, E. coli filamentation project, strain DRC41, 24 h (AID 1093); conditions: OD650, 24 h, higher = more signal, called active from +8 up or from −8 down;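 also: MC1000 strain lacking acrAB efflux and sulA so SOS filamentation is blocked; test concentration not given here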
[17] = small-molecule microarray binders of probe aLefty2, primary screen, biochemical, biotinylated probe, 635/667 nm fluorescence (AID 1094); conditions: higher = more signal;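 also: score merges spot fluorescence near 667 nm with spot signal-to-noise ratio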
[18] = tested on: Noggin (protein binding on small-molecule microarray); test: Noggin binders on small-molecule microarray, primary screen, biochemical, 635/667 nm fluorescence (AID 1095); conditions: 635 nm fluorescence, higher = more signal;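 also: score merges 667 nm feature fluorescence with signal to noise over triplicate slides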
[19] = target: Neurogenic locus notch homolog protein 3 (Homo sapiens) (UniProt Q9UM47); test: NOTCH3 binders on small-molecule microarray, primary screen, biochemical, 635/667 nm fluorescence (AID 1096); conditions: NOTCH3 binding, 635 nm fluorescence, higher = more signal
Neurogenic locus notch homolog protein 3 (Homo sapiens), sequence (Q9UM47 whole entry, looked up): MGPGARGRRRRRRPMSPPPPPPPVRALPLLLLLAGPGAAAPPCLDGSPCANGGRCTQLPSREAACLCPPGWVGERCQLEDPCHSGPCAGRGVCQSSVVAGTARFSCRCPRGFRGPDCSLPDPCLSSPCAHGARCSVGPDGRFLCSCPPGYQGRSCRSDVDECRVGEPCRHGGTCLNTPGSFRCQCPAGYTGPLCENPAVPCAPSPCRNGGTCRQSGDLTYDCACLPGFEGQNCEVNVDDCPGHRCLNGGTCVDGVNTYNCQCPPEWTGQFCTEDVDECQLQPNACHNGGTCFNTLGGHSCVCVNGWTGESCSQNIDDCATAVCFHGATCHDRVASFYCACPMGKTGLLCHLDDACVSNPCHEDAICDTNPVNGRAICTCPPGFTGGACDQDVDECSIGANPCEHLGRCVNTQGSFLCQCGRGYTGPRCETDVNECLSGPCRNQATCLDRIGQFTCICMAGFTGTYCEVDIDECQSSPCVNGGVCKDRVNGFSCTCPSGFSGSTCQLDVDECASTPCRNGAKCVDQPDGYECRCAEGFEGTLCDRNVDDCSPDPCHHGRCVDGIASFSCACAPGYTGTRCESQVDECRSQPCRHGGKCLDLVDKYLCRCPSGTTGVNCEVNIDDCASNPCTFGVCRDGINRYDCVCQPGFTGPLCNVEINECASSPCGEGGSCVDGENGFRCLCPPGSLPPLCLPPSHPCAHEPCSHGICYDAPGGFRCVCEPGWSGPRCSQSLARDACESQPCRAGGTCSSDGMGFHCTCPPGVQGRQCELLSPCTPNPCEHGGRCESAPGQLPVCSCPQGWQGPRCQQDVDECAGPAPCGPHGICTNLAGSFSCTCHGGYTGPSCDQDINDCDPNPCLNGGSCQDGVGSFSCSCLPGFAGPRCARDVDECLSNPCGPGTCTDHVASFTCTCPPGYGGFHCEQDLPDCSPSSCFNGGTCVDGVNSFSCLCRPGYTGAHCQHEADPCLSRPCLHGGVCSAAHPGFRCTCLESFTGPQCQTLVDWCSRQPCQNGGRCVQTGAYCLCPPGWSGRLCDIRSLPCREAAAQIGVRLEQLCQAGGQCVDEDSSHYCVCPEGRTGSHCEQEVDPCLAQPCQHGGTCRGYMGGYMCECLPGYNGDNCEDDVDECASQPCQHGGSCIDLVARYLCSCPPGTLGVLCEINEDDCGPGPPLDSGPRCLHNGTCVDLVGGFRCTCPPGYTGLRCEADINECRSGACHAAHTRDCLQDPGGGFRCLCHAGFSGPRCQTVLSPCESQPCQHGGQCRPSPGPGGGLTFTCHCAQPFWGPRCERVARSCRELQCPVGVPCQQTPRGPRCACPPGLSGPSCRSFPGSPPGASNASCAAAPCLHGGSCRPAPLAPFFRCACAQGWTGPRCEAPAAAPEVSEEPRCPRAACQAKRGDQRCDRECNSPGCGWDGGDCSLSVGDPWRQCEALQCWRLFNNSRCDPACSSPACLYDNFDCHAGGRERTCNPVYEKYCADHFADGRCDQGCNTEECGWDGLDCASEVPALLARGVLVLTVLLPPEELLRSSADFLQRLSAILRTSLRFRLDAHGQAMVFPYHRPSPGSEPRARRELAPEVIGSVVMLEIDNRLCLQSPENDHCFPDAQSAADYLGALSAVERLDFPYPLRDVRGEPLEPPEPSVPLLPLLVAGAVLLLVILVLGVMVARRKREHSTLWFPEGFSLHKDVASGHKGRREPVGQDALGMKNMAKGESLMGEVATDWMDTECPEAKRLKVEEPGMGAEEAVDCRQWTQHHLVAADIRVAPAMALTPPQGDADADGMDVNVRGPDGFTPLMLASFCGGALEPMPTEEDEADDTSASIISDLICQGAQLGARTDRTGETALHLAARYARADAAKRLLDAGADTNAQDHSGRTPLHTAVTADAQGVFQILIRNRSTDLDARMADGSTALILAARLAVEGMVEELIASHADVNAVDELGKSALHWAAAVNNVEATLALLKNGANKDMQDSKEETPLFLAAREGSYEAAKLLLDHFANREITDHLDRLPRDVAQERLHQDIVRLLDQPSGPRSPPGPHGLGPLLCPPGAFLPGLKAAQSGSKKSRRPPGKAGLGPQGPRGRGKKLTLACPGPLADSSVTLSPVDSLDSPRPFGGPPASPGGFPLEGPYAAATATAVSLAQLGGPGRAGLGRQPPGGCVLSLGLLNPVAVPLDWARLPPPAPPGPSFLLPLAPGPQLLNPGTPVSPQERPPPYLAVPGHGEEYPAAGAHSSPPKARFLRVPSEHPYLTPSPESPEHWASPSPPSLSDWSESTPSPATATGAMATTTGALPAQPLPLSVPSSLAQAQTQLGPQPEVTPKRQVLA

[20] = small-molecule microarray binders of probe aEGFR, primary screen, biochemical, biotinylated probe, 635/667 nm fluorescence (AID 1097); conditions: higher = more signal;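 also: probe is a biotinylated anti-EGFR antibody binding compounds printed on slides; score combines fluorescence near 667 nm and signal to noise of each spot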

| Compound | composite z-score [1] | composite z-score [2] | composite z-score [3] | composite z-score [4] | composite z-score [5] | composite z-score [6] | composite z-score [7] | z-score [8] | composite z-score [9] | composite z-score [10] | composite z-score [11] | z-score [12] | z-score [13] | z-score [14] | composite z-score [15] | z-score [16] | composite z-score [17] | composite z-score [18] | composite z-score [19] | composite z-score [20] |
| --- | --- | --- | --- | --- | --- | --- | --- | --- | --- | --- | --- | --- | --- | --- | --- | --- | --- | --- | --- | --- |
| C[C@H]1C=CCC(=O)OC[C@H](C)C(=O)N2CCC[C@H]2C(=O)OC1 | -0.815 | 2.27 | -0.291 | -0.517 | -0.594 | -1.01 | 1.32 | 0.263 (inactive) | 0.227 | 0.107 | 1.54 | 0.94 (inactive) | 0.499 (inactive) | -0.0933 (inactive) | -1.44 | 0.0085 (inactive) | -0.228 | 2.09 | 0.373 | 0.177 |
| CC(CCC(=O)OC[C@H]1O[C@H](C#Cc2ccccc2)C=C[C@@H]1Oc1ccc(C)cc1)=NO[C@@H](C)c1cc(-c2c(C)cc(C)cc2C)no1 | -0.0913 | -1.14 | -0.144 | -0.558 | -1.58 | 0.122 | -0.525 | 0.87 (inactive) | -0.213 | 0.312 | -0.187 | 0.914 (inactive) | 0.811 (inactive) | 0.361 (inactive) | 0.226 | -0.318 (inactive) | -0.328 | -0.199 | -1.12 | -0.296 |
| CC(C)[C@@H](OCc1ccccc1)[C@H](C)CON=C1[C@H]2CCn3c(=O)n(-c4ccccc4)c(=O)n3[C@H]2[C@H](O)[C@@H]2O[C@H]12 | -0.375 | 0.616 | 0.0362 | 0.84 | 0.541 | 0.246 | 0.218 | -0.157 (inactive) | 0.369 | -0.126 | 0.462 | -1.48 (inactive) | -7.06 (inactive) | -0.882 (inactive) | 1.56 | 0.222 (inactive) | -0.0063 | 0.439 | 0.597 | -0.067 |
| O=C1[C@H]2[C@H]3[C@H](O)[C@H](O)CC(=NOCc4ccccc4)[C@@H]3CC[C@H]2C(=O)N1c1cccc(Oc2ccccc2)c1 | -0.556 | 0.101 | -0.0579 | 0.554 | 0.359 | 1.48 | 0.988 | -0.441 (inactive) | 0.529 | 0.141 | 1.35 | 0.663 (inactive) | 0.277 (inactive) | -0.349 (inactive) | 1.6 | 0.589 (inactive) | 0.266 | 0.889 | 0.64 | -0.0967 |
| O=C1CCCC=C1C(O)C1CCCCC1 (stereo not given) | -0.53 | 0.835 | -0.141 | 0.191 | -0.0306 | -0.594 | -0.593 | 0.0424 (inactive) | -0.0962 | 0.0373 | -0.784 | -0.711 (inactive) | 0.214 (inactive) | -0.478 (inactive) | 0.2 | 0.805 (inactive) | -0.0279 | -0.0241 | 0.0627 | -0.294 |
| C[C@@H]1CC[C@H]2C(=O)O[C@@H](CN=[N+]=[N-])CN2[C@H]1c1ccc(Br)cc1 | -0.264 | -0.021 | -0.085 | 0.361 | 0.271 | 0.486 | 0.786 | -1.46 (inactive) | 0.0048 | -0.199 | 1.34 | 1.85 (inactive) | -10.5 (active) | 32.7 (active) | 1.69 | 0.176 (inactive) | -0.15 | 0.553 | 0.679 | -0.104 |
| COCOc1ccc(Br)cc1C(=O)C=Cc1ccc2c(c1)OCO2 | -0.289 | 0.738 | -0.0878 | 0.313 | 0.315 | -0.302 | -0.645 | -2.06 (inactive) | 0.13 | -0.226 | 0.253 | -0.827 (inactive) | -7.01 (inactive) | 32.1 (active) | -0.57 | 0.368 (inactive) | -0.16 | 0.698 | 0.0871 | -0.0834 |
| CCN1C(=O)[C@H]2[C@H]3[C@H](O)[C@H](O)CC(=NO[C@H](C)c4cn([C@H](CO)Cc5ccccc5)nn4)[C@@H]3CC[C@H]2C1=O | -0.907 | 0.0378 | -0.116 | 1.08 | 1.01 | 0.782 | 0.934 | 0.804 (inactive) | 0.606 | -0.344 | 1.4 | -0.444 (inactive) | 0.121 (inactive) | -0.371 (inactive) | 1.59 | 0.607 (inactive) | -0.207 | 0.496 | 0.89 | -0.0132 |
| CC(CCN1CCCCc2nc(C)c(C)cc21)=NO[C@@H](C)c1cc(-c2c(C)cc(C)cc2C)no1 | -0.0105 | -0.454 | -0.232 | -0.33 | -1.93 | 0.0782 | -0.246 | -1.49 (inactive) | -0.689 | -0.134 | 0.0804 | -1.73 (inactive) | -10.2 (active) | -0.199 (inactive) | -0.745 | 0.486 (inactive) | -0.126 | -0.0547 | -1.55 | -0.343 |

Reference: PubChem BioAssay
